# Assay outcomes as filed in PubChem BioAssay.
# C diff growth: inhibitors of Clostridium difficile growth | Clostridium difficile clinical isolate growth, OD600, 24 h; hits give low values | 86,000 tested, 0.25% active | growth activity, negative = inhibition, % at 16 µg/mL (by protocol);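 active means mean growth activity at or below -80% and every replicate also at or below -80%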
# Pf Dd2 inh: inhibitors of Plasmodium falciparum Dd2 growth; P. falciparum Dd2 growth, SYBR Green, 72 h; hits give low values; activity change, % at 10 µM; 94,000 tested, 2.3% active; AID 1159554; in the data active means activity change below about -80%
# Numbers stand for hits; n = inactive; x = not tested or not shown; ! = a repeat was not active. In the library only some 2.4% were active in any assay of this set; here they are far more common.
SMILES,C diff growth,Pf Dd2 inh
CN1CCN(C(=O)C[C@H]2CC[C@H](NC(=O)c3ccc4c(c3)OCO4)[C@@H](CO)O2)CC1,x,n
COc1ccc2c3c([nH]c2c1)[C@@H](CO)N(Cc1ccccc1F)CC31CCN(C(=O)C2CCC2)CC1,n,n
O=C(C[C@@H]1C=C[C@@H](NC(=O)c2ccc(F)cc2)[C@H](CO)O1)NCc1ccncn1,n,n
CC=Cc1ccc2n(c1=O)C[C@H]1[C@H](CO)[C@@H](C(=O)N(C)C)N(CC3CCOCC3)[C@@H]21 (mixture of isomers),n,n
Cc1ccc(S(=O)(=O)N(C)C[C@H]2OCCCC[C@H](C)Oc3ccc(NC(=O)Nc4ccccc4)cc3C(=O)N([C@H](C)CO)C[C@H]2C)cc1,n,-88
CN(C)CC(=O)Nc1ccc2c(c1)[C@H]1C[C@@H](CC(=O)NCc3cccnc3)O[C@H](CO)[C@H]1O2,n,n
C[C@H](CO)N1C[C@H](C)[C@H](CN(C)Cc2ccc(-c3ccccc3)cc2)Oc2ncc(C#C[C@@H](C)O)cc2C1=O,n,n
C[C@@H]1CN([C@@H](C)CO)C(=O)c2cccc(NC(=O)C3CC3)c2O[C@H]1CN(C)Cc1ccc(-c2ccccc2)cc1,n,-89
C[C@@H]1CN([C@@H](C)CO)C(=O)c2cccc(NC(=O)Nc3ccc(C(F)(F)F)cc3)c2O[C@@H]1CN(C)Cc1ccc(C(F)(F)F)cc1,-102.7,n
C[C@@H]1CN([C@@H](C)CO)C(=O)c2cc(NC(=O)CCCCCC(=O)Nc3ccccc3N)ccc2O[C@@H]1CN(C)Cc1ccc2c(c1)OCO2,n,n
FC(F)(F)c1cccc(CN2[C@@H]3CNC[C@H]2[C@@H]3c2ccc(-c3cccnc3)cc2)c1,n,-84.2
C[C@@H]1CCCCO[C@@H](CN(C)S(=O)(=O)c2ccccc2)[C@@H](C)CN([C@@H](C)CO)C(=O)c2cc(NC(=O)Nc3ccccc3)ccc2O1,x,n
CC(C)(C)[S@](=O)N1Cc2cc(C(=O)NCCN3CCCCC3)nc(-c3cccc(-c4cccc(C#N)c4)c3)c2[C@@H]1CCO,x,n
COc1cccc(S(=O)(=O)N2CCC3(CC2)CN(C(=O)Nc2ccc(F)cc2)[C@@H](CO)c2[nH]c4cc(OC)ccc4c23)c1,n,n
Cc1ccc(S(=O)(=O)Nc2ccc3c(c2)C(=O)N([C@@H](C)CO)C[C@@H](C)[C@@H](CN(C)C(=O)Nc2ccc(F)cc2)OCCCC[C@@H](C)O3)cc1,x,n
COc1ccc(NC(=O)Nc2ccc3c(c2)C(=O)N([C@@H](C)CO)C[C@@H](C)[C@@H](CN(C)Cc2ccc4c(c2)OCO4)OCCCC[C@@H](C)O3)cc1,n,-83.0
C[C@@H]1CCCCO[C@H](CN(C)S(=O)(=O)c2cccs2)[C@@H](C)CN([C@@H](C)CO)C(=O)c2cc(NC(=O)Nc3ccc(C(F)(F)F)cc3)ccc2O1,n,-87
CO[C@@H]1CN(C)C(=O)c2ccc(NC(=O)C3CC3)cc2OC[C@@H](C)N(Cc2ccccc2)C[C@H]1C,x,-80.4
COc1ccc2c3c([nH]c2c1)[C@@H](CO)N(C(=O)Nc1ccc(F)cc1)CC31CCN(S(=O)(=O)c2ccccc2)CC1,n,-84
COc1ccc(S(=O)(=O)Nc2ccc3c(c2)C(=O)N([C@@H](C)CO)C[C@@H](C)[C@@H](CN(C)S(=O)(=O)c2ccc(C)cc2)OCCCC[C@H](C)O3)cc1,x,n
O=S(=O)(c1ccccc1)N1C[C@@H]2N[C@H](C1)C2c1ccc(-c2cccnc2)cc1 (some centres not stated),n,n
CCCN(C)C[C@H]1OCCCC[C@@H](C)Oc2ccc(NC(=O)C3CCCCC3)cc2C(=O)N([C@@H](C)CO)C[C@H]1C,n,-81
CNC[C@H]1Oc2ccc(NS(=O)(=O)c3ccc(Cl)cc3)cc2C(=O)N([C@@H](C)CO)C[C@H]1C,n,n
c1ncc(-c2ccc(C3[C@@H]4CN(Cc5ccc6c(c5)OCO6)C[C@H]3N4)cc2)cn1 (some centres not stated),n,n
C[C@H]1CN([C@@H](C)CO)C(=O)c2cc(/C=C/c3ccccc3)cnc2O[C@@H]1CN(C)S(=O)(=O)c1ccccc1,n,n
SMILES,C diff growth,Pf Dd2 inh
CC(C)NC(=O)Nc1cccc2c1O[C@H](CN(C)Cc1ccc(-c3ccccc3)cc1)[C@H](C)CN([C@@H](C)CO)C2=O,n,-85
C[C@@H]1CN([C@H](C)CO)C(=O)c2cccc(NC(=O)Nc3cccc4ccccc34)c2O[C@@H]1CN(C)C(=O)Nc1ccc2c(c1)OCO2,n,-83
C[C@@H]1CN([C@@H](C)CO)C(=O)c2c(c3ccccc3n2C)-c2ccccc2CO[C@@H]1CN(C)Cc1ccc(C(F)(F)F)cc1,n,n
Cc1ccc(S(=O)(=O)Nc2ccc3c(c2)C(=O)N([C@@H](C)CO)C[C@@H](C)[C@@H](CN(C)S(=O)(=O)c2ccc(Cl)cc2)OCCCC[C@H](C)O3)cc1,n,-86
C[C@H]1CN([C@@H](C)CO)C(=O)c2cc(/C=C/c3ccccc3)cnc2O[C@H]1CN(C)C(=O)NC1CCCCC1,n,n
C[C@H](CO)N1C[C@H](C)[C@H](CN(C)Cc2ccc3c(c2)OCO3)Oc2ccc(NC(=O)CCCCCC(=O)Nc3ccccc3N)cc2C1=O,n,n
Cc1ccc(S(=O)(=O)Nc2ccc3c(c2)C(=O)N([C@@H](C)CO)C[C@@H](C)[C@H](CN(C)C(=O)c2ccncc2)OCCCC[C@H](C)O3)cc1,n,n
CO[C@@H]1CN(C)C(=O)c2ccc(NC(=O)C3CCC3)cc2OC[C@@H](C)N(CC2CCCCC2)C[C@H]1C,n,-82.6
C[C@@H]1CN([C@H](C)CO)C(=O)c2cc(NC(=O)Cn3cnnn3)ccc2O[C@@H]1CN(C)Cc1ccc(Cl)c(Cl)c1,n,n
C[C@@H]1CN([C@@H](C)CO)C(=O)c2cccc(NS(=O)(=O)c3ccc(F)cc3)c2O[C@@H]1CN(C)Cc1ccc(C(=O)Nc2ccccc2N)cc1,n,-89.7
C[C@@H]1CN([C@H](C)CO)C(=O)CCCn2cc(nn2)CO[C@@H]1CN(C)C(=O)Nc1cccc(C(F)(F)F)c1,n,n
C[C@@H]1CN([C@H](C)CO)C(=O)c2cc(-c3ccc(F)cc3)cnc2O[C@H]1CN(C)C(=O)NC1CCCC1,n,n
C[C@H]1CCCCO[C@H](CN(C)C(=O)Nc2ccccc2)[C@@H](C)CN([C@@H](C)CO)C(=O)c2cc(NS(=O)(=O)c3ccc(Cl)cc3)ccc2O1,n,-84
C[C@H]1CN([C@@H](C)CO)S(=O)(=O)c2ccc(/C=C/c3ccccc3)cc2O[C@@H]1CN(C)Cc1ccc(C(=O)O)cc1,n,n
C[C@H](CO)N1C[C@H](C)[C@H](CN(C)C)Oc2ccc(NS(=O)(=O)c3cn(C)cn3)cc2CC1=O,n,n
CNC[C@H]1Oc2ncc(C#Cc3ccccc3F)cc2C(=O)N([C@@H](C)CO)C[C@H]1C,n,n
COc1cc(CN2C[C@@H]3N[C@H](C2)C3c2ccc(/C=C/c3ccccc3)cc2)cc(OC)c1 (some centres not stated),n,-88!
